Tau fibril FP: qHTS for Inhibitors of Tau Fibril Formation, Fluorescence Polarization; AID 1468, 2008; K18 P301L tau heparin fibrillization, Alexa594 FP, 6 h; Potency, µM (series often up to 57.7 µM), most hits filed as inhibitors; Microtubule-associated protein tau (Homo sapiens), P10636; 280,000 compounds, 0.39% hits; further: nearly all actives have a fitted effect of over 55% in size
Target sequence (P10636 561-689 P618L limits assumed): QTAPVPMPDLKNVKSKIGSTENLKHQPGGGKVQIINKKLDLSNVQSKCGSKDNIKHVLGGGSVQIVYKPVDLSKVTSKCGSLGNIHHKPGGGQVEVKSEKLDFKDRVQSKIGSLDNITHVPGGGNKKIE
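FP of Alexa 594-tau after heparin (20 uM) induction. Substrate: human K18 P301L, 15 uM unlabeled, 0.24 uM labeled. Buffer 100 mM sodium acetate pH 7. 6 hr, 37 C.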
Luc counter: Counterscreen for Luciferase (Kinase-Glo TM) Inhibition; Luciferin 4-monooxygenase (Photuris pensylvanica), Q27757; Potency, µM (series often up to 38.3 µM), hits mostly inhibitors; Kinase-Glo luciferase, ATP luminescence, 8 min; 200,000 compounds, 0.28% hits; further: nearly all actives have a fitted effect of over 60% in size
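Compounds were added to a substrate mix at pH 7.2 (50 mM imidazole, 10 uM ATP, within the enzyme's linear range), followed by Kinase-Glo detection reagent; luminescence was measured after 8 minutes at ambient temperature.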
Tau fibril ThT: qHTS for Inhibitors of Tau Fibril Formation, Thioflavin T Binding; 270,000 compounds, 2.1% hits; recombinant tau K18 P301L, heparin-induced fibrillization, ThT fluorescence; Potency, µM (doses to about 57.4 µM), hits mostly inhibitors; Microtubule-associated protein tau (Homo sapiens), P10636; further: nearly all actives have a fitted effect of over 55% in size
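K18 P301L tau (15 uM + 0.24 uM Alexa 594-tagged), heparin 20 uM, NaOAc pH 7, 6 h 37 C; ThT 30 uM, 1 h RT, ex 450/em 510 nm.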
NPSR antagonist: qHTS Assay for Antagonists of the Neuropeptide S Receptor: cAMP Signal Transduction. Q6W5P4. CHO-NPSR cells, cAMP TR-FRET, antagonist mode. Potency, µM (highest dose often 38.3 µM), actives largely listed as inhibitors. 220,000 compounds, 1% hits; further: nearly all actives have a fitted effect of over 50% in size
Target sequence (Q6W5P4 whole entry, looked up): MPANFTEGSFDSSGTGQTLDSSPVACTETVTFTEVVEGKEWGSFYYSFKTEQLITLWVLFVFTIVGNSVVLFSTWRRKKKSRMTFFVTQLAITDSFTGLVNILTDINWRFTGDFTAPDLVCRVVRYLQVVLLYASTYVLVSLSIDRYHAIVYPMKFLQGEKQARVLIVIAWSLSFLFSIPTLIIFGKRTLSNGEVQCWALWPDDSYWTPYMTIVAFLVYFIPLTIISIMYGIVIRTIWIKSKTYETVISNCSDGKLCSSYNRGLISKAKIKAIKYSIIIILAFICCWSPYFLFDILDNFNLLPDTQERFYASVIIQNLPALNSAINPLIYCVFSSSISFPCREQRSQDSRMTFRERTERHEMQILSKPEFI
Tau fluor counter: Counterscreen qHTS for Inhibitors of Tau Fibril Formation, Fluorescence Polarization. tau K18 P301L Alexa594 fluorescence, heparin fibrillization. Potency, µM (titrated, usually from 57.7 µM). 280,000 compounds, 0.93% hits. AID 1463, 2008; further: nearly all actives have a fitted effect of over 55% in size
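Human tau K18 P301L (15 uM unlabeled, 0.24 uM Alexa 594-labeled) in 100 mM sodium acetate pH 7 with 20 uM heparin, 6 hr at 37 C. ThT 30 uM added, 1 hr ambient; Alexa 594 FP and total fluorescence read at 555/632 nm.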
Large screens that a line does not name were inactive; [ ] = remark or other dose. Rows were chosen to be rich in hits. Some 3.3% of all compounds tested hit in one or more screens of this group. The call rests on the fitted dose curve; in most records, active means well fitted curve in the direction sought with a large enough effect; inconclusive means small, poorly fitted or top-dose-only effect, or another doubt; inactive means no such curve, though single readings can be large; an effect the other way counts as inactive or inconclusive.

Cc1ccccc1-n1sc2cc(F)ccc2c1=O	Tau fibril FP 25µM, Tau fibril ThT 10µM
N#C/C(=N\Nc1ccc([N+](=O)[O-])cc1)C(=N)N1CCOCC1	Tau fibril ThT inconclusive (no result: Luc counter)
CCN(CC)CCNC(=O)c1[nH]c2ccc(OCc3ccccc3)cc2c1C	NPSR antagonist inconclusive, Tau fluor counter 20µM[quencher]
CNC(=S)N1CCN(c2ccc([N+](=O)[O-])cc2)CC1	Tau fibril ThT 5.62µM
COC(=O)CN1C(=O)CSc2ccc(S(=O)(=O)Nc3c(C)cc(C)cc3C)cc21	none (no result: Luc counter, NPSR antagonist)
O=C1/C(=C\c2ccc(O)cc2)SC(=S)N1/N=C/c1ccc(O)cc1	Tau fibril ThT 5µM, Tau fluor counter inconclusive (no result: Luc counter)
COc1ccc(N2CCN(c3ccc(NC(=O)c4ccc5c(c4)OCO5)cc3C#N)CC2)cc1	NPSR antagonist 5µM
Cc1ccccc1C(=O)Oc1ccc(-c2csnn2)cc1	Tau fibril ThT inconclusive (no result: Luc counter)
CCOC(=O)c1c(N)sc(C)c1-c1ccccc1	Tau fibril FP inconclusive, Tau fluor counter inconclusive (no result: NPSR antagonist)
CC(C)(C)c1ccc(-c2nnc(-c3ccccc3NC(=O)c3cccc(C(F)(F)F)c3)o2)cc1	none (no result: Luc counter, NPSR antagonist)
COc1c(C=O)c(O)cc2c1C(=O)c1ccccc1C2=O	Tau fibril FP inconclusive, Tau fibril ThT 7.9µM, Tau fluor counter inconclusive (no result: Luc counter, NPSR antagonist)
COc1ccc(-c2nc3sc(CCNS(=O)(=O)c4ccccc4)c(C)n3n2)cc1	Tau fibril FP inconclusive (no result: Luc counter, NPSR antagonist)
O=C(CCS(=O)(=O)Cc1ccccc1)N1CCN(c2ccc([N+](=O)[O-])cc2)CC1	Tau fibril ThT inconclusive
NNC(=S)Nc1ccc(S(=O)(=O)N2CCCCC2)cc1	Tau fluor counter 16µM[quencher] (no result: Luc counter)
Cc1ccnc(N2C(=O)c3ccccc3C2O)c1 (stereo unspecified)	Luc counter 11µM
N#C/C(=N\Nc1ccc(S(=O)(=O)N2CCc3ccccc32)cc1)C(N)=S	Tau fibril ThT 14µM, Tau fluor counter inconclusive
COC(=O)c1ccc(C(=O)Nc2ccc(N)cc2N)cc1	Tau fibril ThT 12.6µM
O=C(Nc1ccc(N2CCCCC2)c(Cl)c1)c1ccc(N2CCOCC2)c([N+](=O)[O-])c1	Tau fibril FP inconclusive, Tau fibril ThT inconclusive, Tau fluor counter inconclusive
Cn1cccc1/C=N/n1cnnc1	none
COC(=O)c1ccc(C(=O)OC)c(NC(=O)c2c(-c3ccccc3)noc2C)c1	none (no result: Luc counter, NPSR antagonist)
O=C(Nc1ccccc1C(F)(F)F)N1CCC2(CC1)Oc1ccccc1C(=O)N2Cc1ccccc1F	none (no result: Luc counter, NPSR antagonist)
COc1cc(CNc2ccc(N3CCN(C(C)=O)CC3)cc2)ccc1OCc1ccccc1	Tau fibril ThT 4µM, Tau fluor counter inconclusive
Cc1snc(SCC(=O)c2ccc(F)cc2)c1C#N	none
N#C/C(=C\c1ccc(N2CCOCC2)o1)C(=O)NCC1CCCO1 (stereo unspecified)	none
CC(=O)CSc1nc2cc3c(cc2cc1C#N)OCCO3	Luc counter 4.5µM, Tau fibril ThT 1.6µM, Tau fluor counter inconclusive
c1ccc(CNc2nc3c(-c4ccccc4)nnn3c3ccccc23)cc1	none (no result: Luc counter, NPSR antagonist)
CCOc1[nH]n(-c2ccccc2)c(=O)c1C=Nc1ccc(OC)cc1	Tau fibril ThT inconclusive, Tau fluor counter inconclusive
NC(=O)C(=CNc1nc(-c2ccc(Cl)c(Cl)c2)cs1)C(N)=O	Tau fibril ThT 15.8µM, Tau fluor counter 15.8µM[quencher] (no result: Luc counter)
CCN(CC)CCNC(=O)c1cc2c(=O)[nH]c3ccc(C)cc3c2s1	none (no result: Luc counter, NPSR antagonist)
COc1cccc2c1C(=O)c1c(O)c3c(c(O)c1C2=O)C[C@@](O)(C(=O)CO)C[C@@H]3O[C@H]1C[C@H](N)[C@H](O)[C@H](C)O1	Tau fibril FP 25µM, Tau fibril ThT 3.2µM, NPSR antagonist inconclusive
COc1ccc(Cc2nnc(N=Nc3c(O)[nH]c4ccc(Br)cc34)[nH]c2=O)cc1	Tau fibril ThT 16µM
Oc1ccc(N=C/C=C/c2ccc(Br)cc2)cc1-c1nc2ccccc2s1	Tau fibril ThT 11µM, Tau fluor counter inconclusive
CCn1c(O)c(/C=C/C=C/C=Nc2ccccc2)sc1=S	Tau fibril ThT inconclusive
